According to the supplement of paper PMC9694430:

Legend:
Assay in all cases: thermal shift delta Tm vs DMSO control; higher = stronger stabilization (binding)
Details in all cases: 12.5 µM; protein concentration 2 µM
LOC_OS02G45750-cb003 = test system: LOC_OS02G45750-cb003
Method in brief: (§1)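 Rice kinase domain constructs, made in E. coli and purified, were placed in 96-well plates at 2 μM in 19.5 μl of 100 mM potassium phosphate pH 7.5, 150 mM NaCl, 10% glycerol and 5 × SYPRO Orange, with compound in DMSO. A temperature ramp from 25°C to 95°C at 0.05°C/s was used for differential scanning fluorimetry. The melting temperature shift is a triplicate mean compared with DMSO-only protein, derived from Boltzmann fits.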

LOC_OS02G54510-cb004 = test system: LOC_OS02G54510-cb004
Method in brief: as §1

LOC_OS03G04050-cb001 = test system: LOC_OS03G04050-cb001
Method in brief: as §1

LOC_OS03G12390-cb001 = test system: LOC_OS03G12390-cb001
Method in brief: as §1

LOC_OS03G27990-cb004 = test system: LOC_OS03G27990-cb004
Method in brief: as §1

LOC_OS03G50450-cb001 = test system: LOC_OS03G50450-cb001
Method in brief: as §1

LOC_OS03G50810-cb003 = test system: LOC_OS03G50810-cb003
Method in brief: as §1

LOC_OS04G35114-cb001 = test system: LOC_OS04G35114-cb001
Method in brief: as §1

LOC_OS04G38480-cb003 = test system: T1, LOC_OS04G38480-cb003
T1 sequence (whole entry): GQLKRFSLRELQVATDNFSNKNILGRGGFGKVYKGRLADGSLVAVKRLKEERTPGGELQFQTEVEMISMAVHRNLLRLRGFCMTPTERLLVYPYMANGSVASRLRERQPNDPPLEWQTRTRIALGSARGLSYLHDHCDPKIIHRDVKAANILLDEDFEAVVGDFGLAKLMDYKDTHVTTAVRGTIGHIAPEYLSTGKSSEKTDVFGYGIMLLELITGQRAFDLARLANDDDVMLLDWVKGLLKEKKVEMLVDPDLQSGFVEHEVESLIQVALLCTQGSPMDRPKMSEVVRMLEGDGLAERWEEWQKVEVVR
Method in brief: as §1

LOC_OS04G41100-cb001 = test system: T2, LOC_OS04G41100-cb001
T2 sequence (whole entry): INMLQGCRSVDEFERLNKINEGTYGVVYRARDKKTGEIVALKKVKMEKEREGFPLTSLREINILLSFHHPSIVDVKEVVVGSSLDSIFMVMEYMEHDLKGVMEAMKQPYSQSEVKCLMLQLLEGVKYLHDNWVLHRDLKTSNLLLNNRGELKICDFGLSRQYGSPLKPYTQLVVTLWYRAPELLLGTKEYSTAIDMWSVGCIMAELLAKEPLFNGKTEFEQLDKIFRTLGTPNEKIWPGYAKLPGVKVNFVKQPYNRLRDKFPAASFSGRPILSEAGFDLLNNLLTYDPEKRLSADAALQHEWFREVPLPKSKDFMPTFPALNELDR
Method in brief: as §1

LOC_OS04G57630-cb004 = test system: LOC_OS04G57630-cb004
Method in brief: as §1

LOC_OS05G07850-cb002 = test system: LOC_OS05G07850-cb002
Method in brief: as §1

LOC_OS05G16824-cb004 = test system: LOC_OS05G16824-cb004
Method in brief: as §1

LOC_OS05G28520-cb001 = test system: LOC_OS05G28520-cb001
Method in brief: as §1

LOC_OS05G30820-cb001 = test system: LOC_OS05G30820-cb001
Method in brief: as §1

LOC_OS05G43570-cb004 = test system: LOC_OS05G43570-cb004
Method in brief: as §1

LOC_OS06G16330-cb003 = test system: LOC_OS06G16330-cb003
LOC_OS06G16330-cb003, sequence (as listed by the source): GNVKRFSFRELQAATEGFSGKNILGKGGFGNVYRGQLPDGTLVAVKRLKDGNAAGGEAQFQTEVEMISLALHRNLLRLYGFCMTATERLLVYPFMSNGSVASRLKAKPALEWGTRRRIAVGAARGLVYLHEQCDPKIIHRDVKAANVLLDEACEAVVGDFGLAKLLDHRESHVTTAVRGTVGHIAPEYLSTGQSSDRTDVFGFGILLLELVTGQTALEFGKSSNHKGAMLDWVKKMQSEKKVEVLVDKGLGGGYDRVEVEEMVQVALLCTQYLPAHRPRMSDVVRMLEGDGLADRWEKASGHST
Method in brief: as §1

LOC_OS06G22820-cb001 = test system: T3, LOC_OS06G22820-cb001
T3 sequence (whole entry): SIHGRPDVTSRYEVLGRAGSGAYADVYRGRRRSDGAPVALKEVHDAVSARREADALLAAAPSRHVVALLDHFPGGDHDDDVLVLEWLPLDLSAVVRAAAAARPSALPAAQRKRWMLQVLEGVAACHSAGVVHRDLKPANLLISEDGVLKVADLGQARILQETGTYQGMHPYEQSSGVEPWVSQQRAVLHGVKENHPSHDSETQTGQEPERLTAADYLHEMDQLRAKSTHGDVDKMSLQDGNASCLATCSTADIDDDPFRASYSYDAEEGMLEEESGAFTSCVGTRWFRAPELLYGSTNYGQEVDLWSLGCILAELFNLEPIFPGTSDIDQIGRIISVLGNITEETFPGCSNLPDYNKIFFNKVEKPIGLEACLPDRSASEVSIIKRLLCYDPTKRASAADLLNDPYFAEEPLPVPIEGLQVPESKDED
Method in brief: as §1

LOC_OS07G06570-cb004 = test system: LOC_OS07G06570-cb004
Method in brief: as §1

LOC_OS07G07230-cb001 = test system: LOC_OS07G07230-cb001
Method in brief: as §1
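Further: purified Escherichia coli-expressed rice kinase domain construct.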

Row | SMILES | thermal shift delta Tm (LOC_OS02G45750-cb003) | thermal shift delta Tm (LOC_OS02G54510-cb004) | thermal shift delta Tm (LOC_OS03G04050-cb001) | thermal shift delta Tm (LOC_OS03G12390-cb001) | thermal shift delta Tm (LOC_OS03G27990-cb004) | thermal shift delta Tm (LOC_OS03G50450-cb001) | thermal shift delta Tm (LOC_OS03G50810-cb003) | thermal shift delta Tm (LOC_OS04G35114-cb001) | thermal shift delta Tm (LOC_OS04G38480-cb003) | thermal shift delta Tm (LOC_OS04G41100-cb001) | thermal shift delta Tm (LOC_OS04G57630-cb004) | thermal shift delta Tm (LOC_OS05G07850-cb002) | thermal shift delta Tm (LOC_OS05G16824-cb004) | thermal shift delta Tm (LOC_OS05G28520-cb001) | thermal shift delta Tm (LOC_OS05G30820-cb001) | thermal shift delta Tm (LOC_OS05G43570-cb004) | thermal shift delta Tm (LOC_OS06G16330-cb003) | thermal shift delta Tm (LOC_OS06G22820-cb001) | thermal shift delta Tm (LOC_OS07G06570-cb004) | thermal shift delta Tm (LOC_OS07G07230-cb001)
1 | N#Cc1c(Oc2ccc(F)c(NC(=O)Cc3cccc(C(F)(F)F)c3)c2)ccc2nc(NC(=O)C3CC3)sc12 | 1.08 °C | 0.54 °C | 0.5 °C | 0.15 °C | 0.31 °C | 0.4 °C | 0.5 °C | 0.45 °C | 1.92 °C | 0.42 °C | 0.09 °C | 0.32 °C | -2.82 °C | 0.59 °C | 0.49 °C | 0.4 °C | 0.5 °C | 0.74 °C | 1.21 °C | 0.32 °C
2 | Cc1ccc(F)c(NC(=O)Nc2ccc(-c3cccc4[nH]nc(N)c34)cc2)c1 [Linifanib (ABT-869)] | 0.85 °C | -0.22 °C | 0.3 °C | 3.38 °C | 1.2 °C | 0.4 °C | 0.8 °C | 2.54 °C | 0.22 °C | 1.77 °C | 0.74 °C | 4.63 °C | 1.86 °C | 0.75 °C | 0.85 °C | 0.9 °C | 3.55 °C | 0.6 °C | 0.72 °C | 0.93 °C
3 | CCCCNc1ncc(-c2ccc(CN3CCOCC3)cn2)c(NC2CCC(O)CC2)n1 (stereo not given) | 13.7 °C | 0.36 °C | 0.34 °C | 2.88 °C | 1.94 °C | 1.29 °C | 5.33 °C | 7.84 °C | 3.1 °C | 0.46 °C | 4.09 °C | 9.44 °C | 8.95 °C | 0.2 °C | 0.7 °C | 0.43 °C | 9.08 °C | 0.1 °C | 0.37 °C | 0.71 °C
4 | CCc1cnn2c(NCc3ccc[n+]([O-])c3)cc(N3CCCC[C@H]3CCO)nc12 | 0.58 °C | 0.19 °C | 0.27 °C | 1.31 °C | 0.33 °C | 0.63 °C | 0.67 °C | 0.57 °C | 0.56 °C | 0.68 °C | -0.16 °C | 2 °C | -0.11 °C | 0.17 °C | 0.37 °C | 0.19 °C | -0.11 °C | 0.41 °C | 0.51 °C | 0.3 °C
5 | O=c1cc(-c2ccccc2)oc2c(O)c(O)ccc12 [7,8-Dihydroxyflavone] | 1.01 °C | 0.54 °C | 1.54 °C | 0.5 °C | 0.49 °C | 0.77 °C | 0.46 °C | -0.74 °C | 0.33 °C | -0.06 °C | -0.51 °C | 1.25 °C | -6.61 °C | 2.12 °C | 1.22 °C | 1.47 °C | 1.88 °C | 1.1 °C | 3.28 °C | 0.94 °C
6 | C[C@@H](N)[C@H]1CC[C@H](C(=O)Nc2ccncc2)CC1 | 0.42 °C | -0.03 °C | 0.29 °C | 0.52 °C | 0.09 °C | 0.25 °C | 0.21 °C | 0.03 °C | 1.42 °C | 0.81 °C | 0.06 °C | 0.75 °C | 1.53 °C | 0.81 °C | 0.41 °C | 0.43 °C | 0.4 °C | 0.94 °C | 0.98 °C | 0.08 °C
7 | C=CC(=O)N1CCC[C@@H](n2nc(-c3ccc(Oc4ccccc4)cc3)c3c(N)ncnc32)C1 | 1.46 °C | 1.25 °C | 0.88 °C | 0.1 °C | 0.51 °C | 1.39 °C | 1.07 °C | 3.03 °C | 1.2 °C | 0.37 °C | 1 °C | 6.56 °C | 1.31 °C | -0.3 °C | 0.44 °C | 0.27 °C | 1.99 °C | 0.54 °C | 0.5 °C | 0.64 °C
8 | C=C(C)[C@@H]1CC[C@]2(C)CC[C@]3(C)[C@H](CC[C@@H]4[C@@]5(C)CC[C@H](O)C(C)(C)[C@@H]5CC[C@]43C)[C@@H]12 [Lupeol] | 1.07 °C | 0.49 °C | 0.67 °C | 0.01 °C | 0.18 °C | 0.36 °C | 0.4 °C | 1.24 °C | 3.02 °C | 0.47 °C | 0.77 °C | 0.82 °C | 1.84 °C | 0.13 °C | 0.38 °C | 0.49 °C | -2.09 °C | 0.12 °C | 1.26 °C | 0.62 °C
9 | COCCOc1cnc2ccn([C@H](C)c3nnc4c(F)cc(-c5cnn(C)c5)cn34)c(=O)c2c1 | 1.08 °C | -0.12 °C | 0.22 °C | -0.12 °C | 0.2 °C | 0.05 °C | -0.09 °C | 0.69 °C | 0.41 °C | 0.65 °C | 0.33 °C | 0.47 °C | -0.61 °C | 0.19 °C | 0.72 °C | 0.35 °C | 2.3 °C | 0.29 °C | 1.07 °C | 0.81 °C
10 | CCc1nc(C(N)=O)c(Nc2ccc(N3CCC(N4CCN(C)CC4)CC3)c(OC)c2)nc1NC1CCOCC1 [Gilteritinib (ASP2215)] | 9.25 °C | 3.16 °C | 0.4 °C | 9.74 °C | 8.74 °C | 5.63 °C | 8.56 °C | 11.4 °C | 6.15 °C | 0.57 °C | 5.73 °C | 17.4 °C | 9.44 °C | 1.33 °C | 0.92 °C | 1.54 °C | 15.3 °C | 0.74 °C | 1.35 °C | 0.17 °C
11 | O=C(Nc1cccnc1)c1cc(-c2ccnc(F)c2)ccc1OCc1ccccc1 | 1.01 °C | 0.22 °C | 0.77 °C | 4.48 °C | 0.39 °C | 0.36 °C | 0.76 °C | 0.97 °C | 1.76 °C | 0.25 °C | 0.47 °C | 4.72 °C | 1.19 °C | 0.34 °C | 0.36 °C | -0.18 °C | -0.02 °C | 0.4 °C | 0.99 °C | 0.03 °C
